Experimental findings from PubChem BioAssay (NCATS) are described below.

Inconclusive results are not listed. Calls of active or inactive are those of the source. Calls come from the whole dose curve; as a rule, active = well fitted activation curve with a large enough effect; inconclusive = small, poorly fitted or top-dose-only effect; inactive = flat fitted curve, though single readings scatter.
Potency is the fitted concentration of half-maximal effect.

The nature of this assay: Cell Proliferation Assay against the TMD8 Cell Line (Caspase readout at 16 hrs) (AID 651712). The following applies: TMD8 lymphoma cells, caspase activation luminescence; series mostly up to 46.1 µM; caspase activation: at the top concentration. Put shortly: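 Caspase-Glo luminescence after 16 h compound exposure of TMD8 cells, 37 °C, 5% CO2. Medium: RPMI without phenol red, 5% FBS. Normalisation: DMSO = 0%, bortezomib 9.2 uM final = 100%.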
As to `Nc1ccc(-c2ccc3ncc4ccc(=O)n(-c5cccc(C(F)(F)F)c5)c4c3c2)cn1`, the Potency is 0.118 µM (active).
Turning to `CNC(=O)c1cc(Oc2ccc(NC(=O)Nc3ccc(Cl)c(C(F)(F)F)c3)c(F)c2)ccn1`, the “caspase activation” value is 1.55% (inactive).
As to `CCC(=O)N1CCN(c2ccc(-n3c(=O)ccc4cnc5ccc(-c6cnc7ccccc7c6)cc5c43)cc2C(F)(F)F)CC1`, the Potency was 18.7 µM (active).
As to `O=C(O)c1ccc(O)c2ncc(N3CCOCC3)cc12`, the “caspase activation” value is 2.37% (inactive).
Turning to `CCCCn1c(=O)n(Cc2ccccc2F)c(=O)c2[nH]c(Cc3ccc(NC(C)=O)cc3)nc21`, the “caspase activation” value is 4.08% (inactive).
Still for that read-out and setting: the same measure for `CC(C)Oc1cc(Nc2nc(N[C@@H](C)c3ccc(F)cn3)ncc2Cl)[nH]n1`: -1.14% (inactive).
For `COc1cccc(OC)c1-c1cc(C(=O)NC2(C(=O)O)C3CC4CC(C3)CC2C4)nn1-c1ccnc2cc(Cl)ccc12` (stereo not drawn), the Potency was 23.5 µM (active).
In the case of `COc1cc2c(cc1OC)CC(=O)N(CCCN(C)C[C@H]1Cc3cc(OC)c(OC)cc31)CC2`, the “caspase activation” value is -1.23% (inactive).
